Potency and activity change, negative = inhibition data for 50 compounds are collected here from PubChem BioAssay AID2675 (National Center for Advancing Translational Sciences (NCATS), 2010).

Among all 280,000 compounds or so, about 100 (0.036%) were called active. About 11% were inconclusive and are not listed. Shown is part of a subset that was picked to be rich in actives. Entries that show only a call come without a potency. Unmarked numbers belong to inactive results. The call rests on the fitted dose curve; in most records, active means well fitted inhibition curve with a large enough effect in the signal ratio, with a control signal flat (not every such curve was filed as active); inconclusive means small, poorly fitted or top-dose-only effect, or effect the other way, or a change in a side signal; inactive means no such curve, though single readings can be large or run the other way; the % refers to the signal ratio.
Potency means the concentration at half of the fitted maximal effect.

The target of the test is Muscleblind-like protein 1 (Homo sapiens) (UniProt Q9NR56). Nature of the test: qHTS Assay for Inhibitors of MBNL1-poly(CUG) RNA binding. Conditions: TR-FRET MBNL1-His/biotin-(CUG)12 binding, 665/545 ratio; series mostly up to 57.5 µM. The source says: NIH Chemical Genomics Center [NCGC] NIH Molecular Libraries Probe Production Centers Network [MLPCN] MLPCN Grant: R03 MH087421-01 Assay Submitter (PI): Charles Thornton NCGC Assay Overview: Expanded CTG repeats in the 3' untranslated region of the DM protein kinase (DMPK) gene causes type I myotonic dystrophy (DM1). DM1 is a multi-systemic disease with a prevalence of 1/7000. Clinical features include myotonia, progressive muscle weakness and wasting, cardiac arrhythmia, insulin resistance, hypersomnolence, cataracts, and other symptoms. The pathogenic effect of expanded CTG repeats stems from deleterious effects of the mutant transcript. CUGexp mRNA accumulates in nuclear foci and sequesters proteins of the muscleblind family, of which MBNL1 is the most common family member in skeletal muscles. The binding interaction between MBNL1 and CUGexp tracts leads to deregulation of alternative splicing and is therefore a key molecular step in the pathogenesis of DM1. To target this binding interaction, we optimized a protein-RNA binding assay in 1536-well format for identification of small molecule inhibitors of biotinylated (CUG)12 and his-tagged MBNL1 binding. Protein-RNA complex of MBNL1-His and Biotin-(CUG)12 captures the detection reagents terbium-labeled anti-His antibody and streptavidin conjugated XL665. This brings the terbium label within close proximity to XL665 to allow time-resolved fluorescence resonance energy transfer (TR-FRET). Inhibitors of MBNL1-(CUG)12 binding will disrupt TR-FRET.
Muscleblind-like protein 1 (Homo sapiens), sequence (Q9NR56 whole entry, looked up): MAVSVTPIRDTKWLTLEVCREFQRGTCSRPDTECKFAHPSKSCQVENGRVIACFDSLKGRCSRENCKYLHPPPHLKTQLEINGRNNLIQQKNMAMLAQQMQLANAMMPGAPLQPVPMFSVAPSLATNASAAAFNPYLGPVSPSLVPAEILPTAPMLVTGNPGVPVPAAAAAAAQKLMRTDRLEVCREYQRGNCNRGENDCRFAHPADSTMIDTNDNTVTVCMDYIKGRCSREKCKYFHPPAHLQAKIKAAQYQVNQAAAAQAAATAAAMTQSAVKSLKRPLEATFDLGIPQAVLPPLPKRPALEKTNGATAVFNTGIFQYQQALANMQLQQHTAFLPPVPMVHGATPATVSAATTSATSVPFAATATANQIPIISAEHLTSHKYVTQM
NCGC Assay Protocol Summary: This is a TR-FRET binding assay with MBNL1-His and Biotin-(CUG)12 RNA. The assay uses a ratiometric measurement. In the presence of MBNL1-(CUG)12 complex, the excitation energy is transferred to the XL665 acceptor label, causing emission at 665nm, while the 545nm donor signal […]. Data were normalized to the controls for basal activity (buffer only) and 100% activity (with MBNL1-(CUG)12). […] The final titration was 92 nM to 58 uM. (3) Add 1 ul of terbium labeled anti-His antibody (0.055 ng/ul final concentration) (4) Add 1 ul of streptavidin-XL665 (5 nM final concentration) (5) Incubate 60 min at room temperature (6) Detect the assay plate in a EnVision plate reader (PerkinElmer) with Ex=340 nm, Em1=665 nm and Em2=545 nm. Keywords: mytonic dystrophy type I, DM1, muscleblind like 1, MBNL1, CUG expansion, protein-RNA binding inhibitor, high throughput screening, MLSMR, MLSCN, NIH Roadmap, qHTS and NCGC
For orientation: In qHTS, concentration-response curves come from the screen itself.
On to `COc1ccc(Cc2n[nH]c(=S)n2NC(=O)Nc2ccc(C)cc2)cc1`, for which the Potency was 25.1 µM (active).
With `CSc1ccc(S(=O)(=O)N2CCC(C(=O)NCCc3ccccc3)CC2)cc1`, the activity change, negative = inhibition result was “inactive”.
Still for that read-out and setting: under `CCOc1ccc(NC(=O)CN2CCN(CC(=O)Nc3ccc(OC)cc3)CC2)cc1` stands “inactive”; under `CC(C)C[C@@H](COc1ccccc1)N1CCN(CC(C)C)CCC1=O`, “inactive”.
Regarding `CS(=O)(=O)Nc1cccc(C2=NN(C(=O)c3cccc(F)c3)C(c3cccs3)C2)c1` (stereo not given), the activity change, negative = inhibition entry is “inactive”.
On the same count and under the same terms, in the case of `CCC(C(=O)OC)n1cnc2scc(-c3ccc(C)cc3)c2c1=O` (stereo not given) it was “inactive”; in that of `COc1ccc(NC(=S)NCCNC(C)=O)cc1`, “inactive”; in that of `O=C(C1CCCN(S(=O)(=O)c2ccccc2)C1)N1CCN(c2ccc(F)cc2)CC1` (stereo not given), “inactive”.
Same read-out and setting: under `CC(=O)c1ccc(NC(=O)c2sc3nc4n(c(=O)c3c2C)CCCCC4)cc1` stands “inactive”; under `COc1cccc(C2CC(c3cccs3)=NN2C(=O)CSC2=NCCS2)c1OC` (stereo not given), “inactive”; under `COc1ccc(OC)c(CCNC(=O)c2nn(C)c3c2CS(=O)(=O)c2ccccc2-3)c1`, “inactive”.
Still for that read-out and setting: under `COc1ccc2c3c(c(=O)oc2c1)C1O[C@](CCCCN2C(=O)c4ccccc4C2=O)(Cc2c1ccc1ccccc21)O3` stands -13% [at 11.5 µM].
As to `Cc1ccc(CS(=O)Cc2ccc(C(=O)N3CCOCC3)o2)cc1` (stereo not given), the activity change, negative = inhibition entry was “inactive”.
The same measure, in the same setting: in the case of `COc1cc(C(=O)NCc2cc3cc(Cl)ccc3n2C)cc(OC)c1OC` it was “inactive”.
Take `CN(Cc1ccccc1)C(=O)c1ccc(COc2ccccc2)cc1`: the activity change, negative = inhibition entry is “inactive”.
`O=C(NCc1ccccc1)c1onc(CSc2nc3ccccc3[nH]2)c1C(=O)NCc1ccccc1`: the activity change, negative = inhibition result is “inactive”.
Still for that read-out and setting: under `COc1ccccc1CCNC(=O)c1c(C)nn(CC(C)C)c1Cl` stands “inactive”.
The same measure, in the same setting: in the case of `CCNC(=O)N1CCCC(C(=O)c2ccc(-c3ccccc3)cc2)C1` (stereo not given) it was “inactive”.
Regarding `C=CCSc1nnc(N2C(=O)C(O)=C(C(=O)c3ccco3)C2c2ccc(F)cc2)s1` (stereo not given), the activity change, negative = inhibition entry was “inactive”.
Still for that read-out and setting: under `CC(C)c1ccc(N(C(=O)c2ccco2)C(C(=O)NC2CCCC2)c2cccnc2)cc1` (stereo not given) stands “inactive”; under `CCCOc1ccc(C2=CSC3=NCCN23)cc1Cl`, “inactive”; under `Cc1ccc(OCC(=O)NC(C)c2ccccc2)cc1C` (stereo not given), “inactive”.
Same read-out and setting: in the case of `Cc1cc(C)c(SCCc2ccncc2)c(C)c1` it was “inactive”; in that of `O=C(c1ccccc1F)N(Cc1ccccc1)Cc1ccccc1`, “inactive”; in that of `O=C(O)c1ccc2c(=O)n3c(nc2c1)/C(=C/c1ccc(OC(F)F)cc1OC(F)F)CC3`, “inactive”.
Take `COc1cccc(NC(=O)Cn2cnc3sc(C)c(S(=O)(=O)N4CCN(C)CC4)c3c2=O)c1`: the Potency is 31.6 µM (active).
Regarding `COc1ccc(-c2nn(-c3ccccc3)cc2/C=C2/SC(=S)N(CCCC(=O)O)C2=O)c(C)c1`, the activity change, negative = inhibition result was “inactive”.
On the same count and under the same terms, in the case of `COc1ccccc1NC(=O)C1CCN(C(=O)c2ccc(C(C)(C)C)cc2)CC1` it was “inactive”; in that of `Cc1ccccc1C(=O)N1CCN(c2ccc(NC(=O)c3cccs3)cc2)CC1`, “inactive”; in that of `OC(CNCCc1ccc(Cl)cc1Cl)COc1ccccc1` (stereo not given), “inactive”.
For the compound `COc1ccc(C)cc1Nc1n[n+](-c2ccccc2)c(-c2cccc(Cl)c2Cl)s1`, the activity change, negative = inhibition result was “inactive”.
Still for that read-out and setting: in the case of `CCc1ccccc1N(CC(=O)NCC1CCCO1)C(=O)CCC(=O)Nc1nccs1` (stereo not given) it was “inactive”.
As for `CCOC(=O)C1(CCOc2ccccc2)CCN(Cc2cc(OC)cc(OC)c2)CC1`, the activity change, negative = inhibition result is “inactive”.
On the same count and under the same terms, under `CCOC(=O)N1CCN(Cc2nc3cc(NC(=O)CC)ccc3n2CC)CC1` stands “inactive”; under `COc1ccc(COC(=O)c2ccc(Cl)c(S(=O)(=O)N3CCOCC3)c2)cc1F`, “inactive”; under `COc1ccc(CNS(=O)(=O)c2ccc(NC(=O)N3CCCCC3)cc2)cc1`, “inactive”.
With `COc1cc(/C=C/C(=O)N2CCc3ccccc3C2)cc(OC)c1OC`, the activity change, negative = inhibition result is “inactive”.
In the case of `CC1CN(C(=S)Nc2ccccc2F)CC(C)O1` (stereo not given), the activity change, negative = inhibition entry was “inactive”.
In the case of `CCCCC(CC)CNCc1cccn1CCN1CCOCC1` (stereo not given), the activity change, negative = inhibition result was “inactive”.
The same measure, in the same setting: under `COc1ccc(CN(C)C(=O)Cc2ccsc2)c(OC)c1OC` stands “inactive”; under `CCCCC(C(=O)NC(C)(C)C)N(Cc1ccccc1)C(=O)c1snc(C(N)=O)c1N` (stereo not given), “inactive”.
Same read-out and setting: under `COc1ccc(N2CCN(S(=O)(=O)CCNC(=O)C34CC5CC(CC(C5)C3)C4)CC2)cc1` stands “inactive”.
As for `COc1ccc(CSc2nnnn2-c2ccc(O)cc2)cc1F`, the activity change, negative = inhibition entry is “inactive”.
In the case of `O=C(C1CCC(=O)N(C2CC2)C1)N1CCN(c2ccc(Cl)cc2)CC1` (stereo not given), the activity change, negative = inhibition entry is “inactive”.
Same read-out and setting: in the case of `Cc1cc(=O)n2[nH]c(-c3cccc(Cl)c3)cc2n1` it was “inactive”.
Regarding `C=CCc1cccc(/C=N/NC(=O)COc2ccc(-n3cnnn3)cc2)c1O`, the activity change, negative = inhibition result was “inactive”.
For the compound `C[C@H]1[C@H]2c3nc4ccccc4n3C[C@H]1ON2C1CCCCC1`, the activity change, negative = inhibition result was “inactive”.
Still for that read-out and setting: in the case of `Cc1ccc(-n2nc3c(=O)n(C(C)C(=O)NCc4ccc5c(c4)OCO5)nc(C)c3c2C)cc1` (stereo not given) it was “inactive”; in that of `CC(=O)c1ccc(N2CCN(C(=O)C3CCN(S(=O)(=O)c4ccc5c(c4)CC(C)N5C(=O)C4CC4)CC3)CC2)cc1` (stereo not given), “inactive”.
Regarding `Cc1ccccc1N1CCN(S(=O)(=O)c2ccc3ccccc3c2)CC1`, the activity change, negative = inhibition entry is “inactive”.
